These results are taken from PubChem BioAssay AID651650 (Sanford-Burnham Center for Chemical Genomics, 2012).

Sequence of Neuropilin-1 (Homo sapiens) (O14786 whole entry, looked up): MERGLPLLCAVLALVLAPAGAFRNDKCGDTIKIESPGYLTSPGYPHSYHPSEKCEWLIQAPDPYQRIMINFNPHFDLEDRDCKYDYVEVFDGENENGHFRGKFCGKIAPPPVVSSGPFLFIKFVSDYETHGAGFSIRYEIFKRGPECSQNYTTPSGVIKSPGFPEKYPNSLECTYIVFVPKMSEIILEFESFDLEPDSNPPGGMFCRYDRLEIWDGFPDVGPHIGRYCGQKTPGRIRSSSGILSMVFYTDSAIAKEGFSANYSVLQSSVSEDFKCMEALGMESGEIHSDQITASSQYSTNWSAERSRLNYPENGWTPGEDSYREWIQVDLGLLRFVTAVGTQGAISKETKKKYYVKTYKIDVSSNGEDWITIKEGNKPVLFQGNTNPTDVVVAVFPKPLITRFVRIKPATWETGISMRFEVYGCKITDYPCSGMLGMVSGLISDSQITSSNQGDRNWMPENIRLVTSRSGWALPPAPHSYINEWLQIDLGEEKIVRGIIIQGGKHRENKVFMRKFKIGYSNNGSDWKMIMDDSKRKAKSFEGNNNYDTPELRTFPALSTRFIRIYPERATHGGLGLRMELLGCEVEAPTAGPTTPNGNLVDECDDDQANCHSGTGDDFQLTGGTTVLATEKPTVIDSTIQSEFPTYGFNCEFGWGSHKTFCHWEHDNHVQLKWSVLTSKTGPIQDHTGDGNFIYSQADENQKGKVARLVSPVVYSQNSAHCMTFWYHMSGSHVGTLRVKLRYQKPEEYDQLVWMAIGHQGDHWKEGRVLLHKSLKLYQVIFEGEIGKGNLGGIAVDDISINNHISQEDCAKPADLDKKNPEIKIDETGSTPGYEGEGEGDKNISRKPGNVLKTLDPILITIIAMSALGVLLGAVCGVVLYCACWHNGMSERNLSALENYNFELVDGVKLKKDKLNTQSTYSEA

This experiment concerns the target Neuropilin-1 (Homo sapiens) (UniProt O14786). In words: NRP-1 b1b2 CendR peptide binding inhibitors, dose response, biochemical, FP and AlphaScreen panel (AID 651650). Conditions: NRP-1 b1b2 / RPARPAR peptide binding, FP or AlphaScreen; run 1, at 100 µM (top of the series).
The term inhibition denotes the change of the read-out against control, counted positive when it falls. On to `Oc1ccccc1-c1ccn[nH]1`, for which the inhibition worked out at 32%.
The figure for `O=C(O)c1ccccc1SCC(=O)N1CCCCC1` is 52.9%; for `COc1ccc(CCN=C2SCC(=O)N2Cc2ccccc2)cc1OC` it is 28.8%; for `Cc1ccc(Cl)cc1N1CCN(C(=O)c2cccc3c(=O)c(C)c(-c4ccccc4)oc23)CC1` it is 20.7%.
The figure for `O=C(c1ccco1)N1CCN(C(=O)c2ccccc2OC(=O)C23CC4CC(CC(C4)C2)C3)CC1` is 74.6%.
In the case of `Cc1cccc(C)c1Nc1nnc(SCC(=O)Nc2cc(S(=O)(=O)N3CCCCC3)ccc2Cl)s1`, the inhibition was -15.9%.
The figure for `CC(C)Oc1ccc(F)cc1-c1cc(C(=O)NCc2ccc(F)cc2)[nH]n1` is 16%; for `COc1ccc(Cn2c(C3CC3)nc3ccc(NC(=O)c4cccnc4)cc3c2=O)cc1` it is 88.1%; for `Nc1ccc(C#Cc2c(-c3ccsc3)oc3ccc(N4CCOCC4)cc23)cc1` it is 28.3%.
The figure for `CCC1Nc2ncnc(N3CCCCC3)c2N(Cc2ccc(C)cc2)C1=O` (centres undefined) is 18.8%.
The figure for `Cc1cccc(NC(=O)c2ccc(OCc3c(C)noc3C)cc2)c1` is 93.6%; for `CC(C)(C)n1nc(-c2ccc(F)cc2)c2c(N)ncnc21` it is 39.3%; for `FC(F)(F)C1CC(c2cccs2)Nc2ncnn21` (centres undefined) it is 46%.
In the case of `O=C(NCc1ccccc1)c1ccc(N2CCC3(CC2)CC(c2ccc(Cl)cc2)=NO3)c([N+](=O)[O-])c1`, the inhibition was 69.3%.
The figure for `CC(C)C(N)c1csc(NC(=O)Nc2cccc(C(F)(F)F)c2)n1` (centres undefined) is 28.7%; for `O=C(CSc1nnc(CNC(=O)C23CC4CC(CC(C4)C2)C3)n1-c1ccccc1)Nc1ccc(F)cc1` it is 4.39%; for `CCOC(=O)Cn1c(=O)n(Cc2ccco2)c(=O)c2ccc(C(=O)NC3CCCC3)cc21` it is 61%.
The figure for `CCCS(=O)(=O)N1CCC(Cc2ccc(OC)cc2)(C(=O)OCC)CC1` is -57.8%; for `COc1ccc(-c2csc(NCCc3nc4cc(C(=O)NCCCO)ccc4n3Cc3ccc(C)cc3)n2)cc1` it is 90.9%.
The figure for `O=C(O)c1cc(NCc2ccc(F)cc2)ccc1N1CCOCC1` is 46.8%.
With `O=C(NC1CC1)c1ccc(COc2ccc(F)cc2)o1`, the inhibition was 23.1%.
The figure for `COC(=O)C1=C(C)NC(C)=C(C(=O)OC)C1C(=O)OC(C)C(=O)c1ccccc1` (centres undefined) is 12.9%.
The figure for `O=C(Nc1cccc2c1CCCC2)c1cc(C2CCCCN2C(=O)CCCc2ccccc2)on1` (centres undefined) is -15%; for `CCC1=C(OC(=O)N(CC)CC)N2C(=O)OC(=NCCOC)[C@]2(Cc2ccccc2)[C@H]2C1=CC[C@H]1C(=O)N(CC(=O)OC)C(=O)[C@H]12` it is 56.3%; for `CCOC(=O)N1CCN(C(=O)Nc2ccc3nc(C)c(C)nc3c2)CC1` it is -6.06%.
The figure for `NC(=O)CC[C@H](NC(=O)c1ccc(F)cc1)C(=O)N1CCN(Cc2ccc3c(c2)OCO3)CC1` is 28.6%.
For the compound `CN1C(=O)c2oc3ccccc3c(=O)c2C1c1ccccn1` (centres undefined), the inhibition is 82.2%.
The figure for `C=CCC1(CC=C)CCCN1C(=O)c1cc(COc2cccc(OC)c2)on1` is 39.2%; for `COc1cc2oc(=O)ccc2cc1[C@@H](O)[C@@H]1OC(C)(C)OC1(C)C` it is 10.7%; for `Cc1cnc(C(=O)OCC(=O)Nc2sc3c(c2C#N)CCC3)cn1` it is 44.2%.
The figure for `Cc1cnccc1CNC(=O)CC1C(=O)NCCN1CC(C)(C)C` (centres undefined) is 57.6%.
The figure for `O=c1c2cn[nH]c2nc(SCc2ccccc2F)n1-c1ccc(Br)cc1` is 53.3%; for `Cc1cccc(N(CC(=O)NC2CCCC2)C(=O)CS(=O)CC(=O)Nc2ccc3c(c2)OCO3)c1C` (centres undefined) it is 49%; for `OCCC1CCCCN1CC(O)COCc1ccc(Cl)cc1` (centres undefined) it is 22.3%.
On to `C=CCN(CC=C)C(=O)C1CC(=O)N(c2ccc(Br)cc2)C1` (centres undefined), for which the inhibition was -4.22%.
The figure for `O=C(CCC(=O)Nc1ccccc1Cl)NN=C1CCCC1` is 67.6%; for `O=C(CN1C2=NCCN2c2ccccc21)c1ccco1` it is 0.0631%.
The figure for `C/C(=N\N=c1/sc2ccccc2n1C)c1ccccn1` is 23.1%; for `CN(c1ccccc1)S(=O)(=O)c1cccc(NC(=O)CSc2nncn2C)c1` it is 21.8%.
